Test results published in PubChem BioAssay AID1259418 (Broad Institute, 2018).
The campaign covered roughly 3,400 compounds. About 840 (25%) were called active. Inconclusive results (about 11%) are left out.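 Rule for the calls: active = fitted half-maximal concentration of signal decrease at or below twice the sample's top tested concentration; inconclusive = flat curve between -70 and -30 percent, or poor fit; inactive = flat within 30 percent, signal rise, or potency above limit.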 Not all results are given here. Potency and affinity values are given separately.

Assay: inhibitors of Toxoplasma growth in IFN-γ-primed HeLa – cell-based, ME49Luc, luciferase, 72 h, dose response (AID 1259418)
Details: T. gondii ME49Luc in IFN-y HeLa, active compounds read low, -100% = high-dose IFN-γ control wells; at 19.5 µM unless noted

Compound | max activity
Cc1nc(-c2cc(S(=O)(=O)N3CCCCC3C)c(C)s2)sc1C (configuration not stated) | -14.7% [at 5 µM] (inactive)
Cc1nc(-c2ccc(F)cc2)sc1-c1ccc(SCc2cccc(C(F)(F)F)c2)nn1 | -7.18% [at 0.16 µM] (inactive)
Cc1cccc(-c2nc(Cn3nnc(-c4nc(-c5ccc(Cl)c(F)c5)no4)c3C)c(C)o2)c1 | 6.89% (inactive)
COc1ccc2c(c1)NC1(CCN(C(=O)Cc3cccs3)CC1)c1cccn1-2 | -16.4% [at 10 µM] (inactive)
COc1cccc(-c2nc3c(s2)CN(S(=O)(=O)c2ccc(Cl)cc2)CC3)c1 | -9.55% [at 0.16 µM] (inactive)
Cc1ccc(C)c(-c2coc(-c3ccc(NC(=O)c4sccc4C)cc3)n2)c1 | 16.8% [at 10 µM] (inactive)
Cc1nc(CCNC(=O)[C@H]2CCCN2C(=O)c2ccccc2Cl)cs1 | 13.6% [at 0.35 µM] (inactive)
Cc1oc(-c2cccc(Cl)c2)nc1Cn1nnc(-c2nc(-c3ccc(F)cc3)no2)c1C | -12.5% [at 0.16 µM] (inactive)
CCOc1ccc(-c2nc(CN3CCN(C(=O)Nc4ccc(C)cc4)CC3)c(C)o2)cc1 | -22.9% (inactive)
CCOc1ccc(-c2nc(CN3CCN(C(=O)Nc4ccccc4OCC)CC3)c(C)o2)cc1 | 16% (inactive)
CCOc1ccc(NC(=O)N2CCN(Cc3nc(-c4ccc(OCC)cc4)oc3C)CC2)cc1 | 8.47% [at 5 µM] (inactive)
CCOc1ccc(-c2nc(CN3CCN(C(=O)Nc4ccc(CC)cc4)CC3)c(C)o2)cc1 | 8.87% [at 1.35 µM] (inactive)
CCOc1ccc(-c2nc(CN3CCN(C(=O)Nc4cc(C)cc(C)c4)CC3)c(C)o2)cc1 | -7.26% [at 0.16 µM] (inactive)
CCOc1ccc(NC(=O)N2CCN(Cc3nc(-c4ccc(C)cc4)oc3C)CC2)cc1 | 18.7% [at 2.6 µM] (inactive)
CCOc1ccc(-c2nc(CN3CCN(C(=O)Nc4ccccc4CC)CC3)c(C)o2)cc1 | 11.7% [at 2.6 µM] (inactive)
COc1ccc(OC)c(NC(=O)N2CCN(Cc3nc(-c4cccc(Cl)c4)oc3C)CC2)c1 | 24.8% [at 5 µM] (inactive)
Cc1ccc(NC(=O)COc2nc(C)nc3ccccc23)c(Br)c1 | 23.6% (inactive)
COC(=O)c1cc(Cl)ccc1NC(=O)COc1nc(C)nc2ccccc12 | 15.7% [at 0.16 µM] (inactive)
Cc1[nH]c2ccccc2c1C(=O)C(=O)NC1CC(=O)N(c2ccccc2)C1 (configuration not stated) | 12.7% [at 2.6 µM] (inactive)
Cc1nc(CCNC(=O)C2CCN(S(=O)(=O)c3cnn(C(F)F)c3C)CC2)cs1 | 8.74% [at 0.68 µM] (inactive)
Cc1ccoc1C(=O)N1CC[C@H]2CO[C@@H](CN3CCN(C)CC3)[C@@H]2C1 | 14.9% (inactive)
COc1cc(OC)c(NC(=O)COc2nc(C)nc3ccccc23)cc1Cl | 39.9% (inactive)
CCc1nc(OCC(=O)Nc2ccccc2OC)c2ccccc2n1 | 14.6% [at 0.35 µM] (inactive)
CSc1cccc(NC(=O)COc2nc(C)nc3ccccc23)c1 | 16.7% [at 5 µM] (inactive)
Cc1ccc(-c2nc(CN3CCN(C(=O)Nc4ccc(C)cc4Cl)CC3)c(C)o2)cc1 | 13.8% [at 2.6 µM] (inactive)
CCOc1ccc(-c2nc(CN3CCN(C(=O)Nc4cccc(C)c4)CC3)c(C)o2)cc1 | 6.07% (inactive)

Compound | max activity
CCOc1ccc(-c2nc(CN3CCN(C(=O)Nc4ccc(C)c(Cl)c4)CC3)c(C)o2)cc1 | 18% [at 0.16 µM] (inactive)
CCOc1ccc(-c2nc(CN3CCN(C(=O)Nc4ccccc4Cl)CC3)c(C)o2)cc1 | 227% (inactive)
Cc1ccc(C(=O)Nc2c(C(=O)N3CCN(c4ncccn4)CC3)[nH]c3ccccc23)cc1 | 15.6% [at 0.68 µM] (inactive)
COc1cccc(CNC(=O)COc2nc(C)nc3ccccc23)c1OC | 25.6% (inactive)
COc1ccc(-c2nc(Nc3cc(C)cc(C)c3)c3ccccc3n2)cc1 | -19.1% [at 0.35 µM] (inactive)
Brc1ccc(Nc2c3ccccc3nc3ccccc23)cc1 | 36.4% [at 5 µM] (inactive)
CN1CCN(C(=O)c2nn(C)c3c2CCN(S(C)(=O)=O)C3)CC1 | 18.7% [at 10 µM] (inactive)
O=C(Cc1ccccn1)N1CC(=O)N2[C@H](C1)[C@@H](c1ccc(C#CCC3CCCC3)cc1)[C@@H]2CO | 6.79% [at 0.3 µM] (inactive)
Cc1ccc(-c2coc(-c3ccc(NC(=O)NCc4cccc(F)c4)cc3)n2)c(C)c1 | 17.3% (inactive)
Cc1ccc(C)c(-c2coc(-c3ccc(NC(=O)Nc4ccccc4F)cc3)n2)c1 | -23.6% [at 0.16 µM] (inactive)
Cc1ccc(-c2coc(-c3ccc(NS(=O)(=O)c4cccc(Cl)c4)cc3)n2)cc1C | -24.2% [at 0.35 µM] (inactive)
CCc1c(C)sc2c1CCN(Cc1nc(-c3cccc(C)c3)oc1C)C2c1ccccc1 (configuration not stated) | 5.74% [at 10 µM] (inactive)
COc1ccc(CCNC(=O)CC2Nc3c4ccccc4nc(=S)n3C2=O)cc1OC (configuration not stated) | 17% [at 0.16 µM] (inactive)
CCc1ccc2c(c1)cc(S(=O)(=O)c1ccccc1)c(=O)n2CC(=O)NCc1ccc(F)cc1 | 15.5% (inactive)
Cc1ccc(C(=O)Nc2ccc(-c3nc(-c4ccc(C)cc4)co3)cc2)cc1 | 113% [at 10 µM] (inactive)
O=C(CCn1nnc2cc(-c3noc(-c4cccc5[nH]ccc45)n3)ccc21)N1CCCC1 | 43% (inactive)
Cc1ccc(NS(=O)(=O)c2cc3c4c(c2)CCC(=O)N4CCC3)cc1C | -11.9% (inactive)
O=C1CCc2cc(S(=O)(=O)Nc3ccc4c(c3)OCCO4)cc3c2N1CCC3 | -30% [at 0.16 µM] (inactive)
Cc1ccc(NS(=O)(=O)c2cc3c4c(c2)CCC(=O)N4CCC3)c(C)c1 | 4.48% [at 2.6 µM] (inactive)
Cc1cccc(C)c1NS(=O)(=O)c1cc2c3c(c1)CCC(=O)N3CCC2 | -22% (inactive)
O=C1CCc2cc(S(=O)(=O)NCc3ccc4c(c3)OCO4)cc3c2N1CCC3 | -19.9% [at 2.6 µM] (inactive)
Cc1cc(C)c(NS(=O)(=O)c2cc3c4c(c2)CCC(=O)N4CCC3)c(C)c1 | 8.39% (inactive)
COc1ccc(CNS(=O)(=O)c2cc3c4c(c2)CCC(=O)N4CCC3)cc1 | -13.1% [at 10 µM] (inactive)
CCOc1cccc(-c2noc(-c3nnn(Cc4nc(-c5ccccc5)oc4C)c3C)n2)c1 | 8.01% (inactive)
COc1ccc(-c2nc3c(s2)CN(S(=O)(=O)c2cccc(Cl)c2)CC3)cc1 | -9.33% [at 2.6 µM] (inactive)
COc1ccc(-c2nc(Cn3nnc(-c4nc(-c5ccccc5Cl)no4)c3C)c(C)o2)cc1 | -7.3% [at 1.35 µM] (inactive)

Compound | max activity
CCCCc1ccc(Nc2ncnc3c2cnn3-c2ccccc2)cc1 | -7.99% [at 0.68 µM] (inactive)
COc1ccc(NC(=O)CN2CCC3(CC2)N=C(c2ccc(F)cc2)C(=O)N3)cc1Cl | -24% [at 0.16 µM] (inactive)
CCc1nc(OCC(=O)Nc2ccccc2CC)c2ccccc2n1 | 28.5% (inactive)
O=C(CC1CCCC1)Nc1ccc2c(c1)CCC(=O)N2 | 12.2% (inactive)
Cc1oc(-c2cccc(Cl)c2)nc1Cn1nnc(-c2nc(-c3ccccn3)no2)c1C | -10.2% [at 5 µM] (inactive)
COc1ccc(-c2ccc(C3[C@@H]4CN(C(=O)c5cnccn5)C[C@H]3N4)cc2)cc1 (some centres not stated) | 10.5% [at 10 µM] (inactive)
COc1ccccc1-c1ccc(C2[C@@H]3CN(C(=O)c4ccncc4)C[C@H]2N3)cc1 (some centres not stated) | 32.2% (inactive)
COc1ccc(C(=O)N2CCC3(CC2)Nc2cc(F)ccc2-n2cccc23)cc1 | -22% [at 0.16 µM] (inactive)
CCOC(=O)CSc1nc(NCc2ccc(OC)cc2)c2ccccc2n1 | 20.1% [at 10 µM] (inactive)
Cc1ccc2c(c1C)-n1cccc1C1(CCN(C(=O)Cc3ccc(F)cc3)CC1)N2 | 11.4% [at 0.68 µM] (inactive)
O=C(Nc1cncc(-c2nc3ccccc3o2)c1)c1cccc(Cl)c1 | 14.2% [at 0.16 µM] (inactive)
COc1ccc(S(=O)(=O)N2CCCCN3[C@H](C2)[C@@H](c2ccc(C#CCC(C)C)cc2)[C@@H]3CO)cc1 | 177% [at 10 µM] (inactive)
Cc1cccc(NC(=O)N2CCc3nc(-c4ccccc4)sc3C2)c1 | -11.3% [at 0.35 µM] (inactive)
CCOc1ccc(CC(=O)Nc2ccc(-c3nc(-c4ccccc4)co3)cc2)cc1OCC | 30.5% [at 10 µM] (inactive)
Cc1ccc(NC(=O)CN2CCC3(CC2)N=C(c2ccc(F)cc2)C(=O)N3)cc1C | -13.8% [at 1.35 µM] (inactive)
COc1ccccc1-c1nc(Cn2nnc(-c3nc(-c4ccc(C(F)(F)F)cc4)no3)c2C)c(C)o1 | 8.9% (inactive)
COc1cccc(NC(=O)Nc2ccc(-c3nc(-c4ccccc4)co3)cc2)c1 | 66.2% (inactive)
C=CCO[C@@H]1CCN(c2cc(OC)ncn2)[C@H]1Cc1cnn(C)c1 | 25.2% (inactive)
CC=Cc1ccc2n(c1=O)C[C@H]1[C@H](CO)[C@@H](C(=O)Nc3ccc(-c4ccccc4)cc3)[C@@H]2N1C(=O)CC (mixture of isomers) | 25.5% (inactive)
Clc1ccc(CSc2nc(NCCc3ccccc3)c3ccccc3n2)cc1 | 29.6% [at 2.6 µM] (inactive)
COc1ccc(CNc2nc(SCc3ccccc3Cl)nc3ccccc23)cc1 | 17.2% (inactive)
Clc1ccc(CSc2nc(NCc3ccccc3)c3ccccc3n2)cc1 | 30.6% [at 2.6 µM] (inactive)
Clc1cccc(CSc2nc(NCCc3ccccc3)c3ccccc3n2)c1 | -7.56% [at 0.16 µM] (inactive)
COc1ccc(CCNc2nc(SCc3cccc(F)c3)nc3ccccc23)cc1OC | 12% [at 5 µM] (inactive)
Clc1ccc(CNc2nc(SCc3ccc(Cl)cc3)nc3ccccc23)cc1 | 7.58% [at 2.6 µM] (inactive)
